This is a sample that favours compounds with a hit; in the whole collection about 19% have one here.
TDP1 block: TDP1 (human) enzyme inhibition. Q9NUW8. recombinant TDP1, AlphaScreen DNA substrate cleavage. Potency, µM (series often up to 130 µM), most hits filed as inhibitors. actives 0.28% (n = 350,000); also: nearly all actives have a fitted effect of over 40% in size
Target sequence (Q9NUW8 whole entry, looked up): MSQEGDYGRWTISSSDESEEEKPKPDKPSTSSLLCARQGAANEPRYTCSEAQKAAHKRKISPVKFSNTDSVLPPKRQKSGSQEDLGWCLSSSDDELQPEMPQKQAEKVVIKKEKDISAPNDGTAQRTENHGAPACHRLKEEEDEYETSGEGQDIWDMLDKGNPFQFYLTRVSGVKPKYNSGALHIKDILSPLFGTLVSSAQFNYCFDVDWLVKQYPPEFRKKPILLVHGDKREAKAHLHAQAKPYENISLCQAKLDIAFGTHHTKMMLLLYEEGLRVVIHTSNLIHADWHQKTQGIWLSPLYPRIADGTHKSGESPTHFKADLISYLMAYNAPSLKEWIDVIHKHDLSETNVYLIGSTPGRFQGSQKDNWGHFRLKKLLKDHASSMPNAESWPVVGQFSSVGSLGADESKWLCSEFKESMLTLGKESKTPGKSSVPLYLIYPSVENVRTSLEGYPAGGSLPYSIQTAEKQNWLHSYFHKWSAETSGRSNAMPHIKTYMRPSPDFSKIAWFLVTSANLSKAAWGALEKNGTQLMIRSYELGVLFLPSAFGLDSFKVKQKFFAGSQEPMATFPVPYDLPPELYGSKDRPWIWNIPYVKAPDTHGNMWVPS
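Enzyme-compound mixtures sat 15 min at room temperature, followed by a 5 min reaction with 15 nM final substrate and 10 min with AlphaScreen beads. Recombinant human Tdp1 was used at 1 nM final.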
HepG2 tox: HepG2 cytotoxicity, counter-screen for TGF-b inhibitors | HepG2 CAGA-GFP viability, ATP luminescence, 18 h | Potency, µM (top dose mostly 46.1 µM), most hits filed as cytotoxic | actives 0.76% (n = 410,000)
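HepG2 CAGA-GFP cells (1000/well, DMEM with 1% FBS) received compound, then TGF-beta at 500 pg/mL final, and were incubated 18 hours at 37 degrees C. Viability was read by CellTiter-Glo luminescence. Media-only wells were set as complete cell-killing and DMSO as no toxicity.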
TDP1 cell noCPT: qHTS for Inhibitors of human tyrosyl-DNA phosphodiesterase 1 (TDP1): qHTS in cells in absence of CPT; DT40 Tdp1-/- hTDP1 cells, no CPT, ATP luminescence, 48 h; Potency, µM (highest dose often 46.2 µM), hits mostly inhibitors; actives 15% (n = 420,000); AID 686978, 2013; also: nearly all actives have a fitted effect of over 55% in size
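Stably hTDP1-transfected Tdp1-null chicken DT40 cells were treated with library compounds minus camptothecin and grown for at least 48 hr at 37 °C, after which cellular ATP was quantified by luminescence.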
TDP1 cell CPT: DT40-hTDP1 cell growth loss with CPT. chicken DT40 Tdp1-/-;hTDP1 cells + 20 nM CPT, ATP luminescence, 48 h. Potency, µM (series often up to 46.2 µM), hits mostly inhibitors. actives 12% (n = 420,000). AID 686979; also: nearly all actives have a fitted effect of over 55% in size
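Cell growth measured by CellTiter-Glo luminescence after a minimum 48 h, 37 C compound exposure with 20 nM CPT in Tdp1-knockout DT40 cells stably expressing hTDP1, seeded 400/well; qHTS titration format.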
TGFb SMAD3 inh: blocks TGF-b signaling; HepG2 CAGA-GFP TGF-b/SMAD3 reporter, GFP fluorescence, 18 h; TGF-beta stimulated, 500 pg/mL final; Potency, µM (doses to about 46.1 µM), usual class: inhibitors; actives 1.2% (n = 410,000); also: nearly all actives have a fitted effect of over 65% in size
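Using HEPG2 CAGA-GFP reporter cells at 1000 cells/well, we pinned test compounds, stimulated with recombinant TGF-beta (500 pg/mL final) and measured total well GFP after 18 h.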
IL1B secr inh: blocks inflammasome-driven IL-1 beta release; THP-1 LPS/ATP IL-1B secretion, AlphaLISA, 16 h; active compounds read low; activity change, % at 57.5 µM; actives 4.7% (n = 360,000); AID 743279; in the data active = activity change below about -50%; inconclusive = mostly about -30% to -49%
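THP-1 cells pretreated 1 hr with compounds (up to 57.5 uM final), then stimulated with LPS (250 ng/mL final) plus ATP (1.25 mM final); secreted IL-1B measured by AlphaLISA after 16 hr, decreased signal indicating inhibition.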
A number is an active result; . = inactive; ? = inconclusive; / = no result given; [ ] = dose if it differs, or a comment. Unless noted, calls follow the shape of the dose curve; as a rule, active = well fitted curve in the direction sought with a large enough effect; inconclusive = small, poorly fitted or top-dose-only effect, or another doubt; inactive = no such curve, though single readings can be large; an effect the other way counts as inactive or inconclusive.

SMILES | TDP1 block | HepG2 tox | TDP1 cell noCPT | TDP1 cell CPT | TGFb SMAD3 inh | IL1B secr inh
CCOc1ccccc1C1N=C(c2ccc(OC)cc2)CC(c2ccccc2O)N1 (configuration not stated) | . | . | 16µM | 21µM | ? | .
COC(=O)[C@@]1(Cc2ccc(OC)cc2)[C@@H]2C(=CC(=O)[C@H]2CC(=O)C(=O)N(C)C)CN1C(=O)c1ccccc1 | . | . | 16µM | . | ? | -76
Clc1ccc(C2=NNC(=NCc3ccc4c(c3)OCO4)SC2)cc1 | . | . | 5.8µM | 10.3µM | 15.8µM | ?
Cc1nc(C(=O)N(Cc2cc3ccc(F)cc3nc2N2CCC(O)CC2)CC2CCCO2)cs1 (configuration not stated) | / | / | . | . | / | /
CC(C)NC(=O)CN1CCN(C(=O)CCl)CC1 | . | . | . | . | . | .
COc1ccc(CNC(=O)CCc2cn(Cc3cc(C)ccc3C)c3ccccc23)cc1OC | . | . | 5.8µM | 4.6µM | ? | /
N#CCC(=O)NNC(=S)NC(=O)C(c1ccccc1)c1ccccc1 | . | . | . | . | . | .
COc1ccc(S(=O)(=O)N2CCCC(C(=O)NCc3ccc(F)cc3)C2)cc1 (configuration not stated) | . | . | . | . | . | .
CCOC(=O)c1nc(NCc2ccccc2)c2ccccc2n1 | . | . | ? | ? | . | .
CC1OC(CCc2cccc(Cl)c2)Cc2[nH]c(=S)[nH]c(=O)c21 (configuration not stated) | / | / | 26µM | ? | / | .
CCS(=O)(=O)NCc1c(C)ncc2c1CCN(C(=O)c1ccc(F)cc1)C2 | / | / | . | .[9.04 µM] | / | /
CC(OC(=O)c1ccc2ncsc2c1)C(=O)NCc1ccccc1 (configuration not stated) | . | / | / | / | / | /
Cn1c(=S)c2[nH]c(SCc3cccnc3)nc2n(C)c1=O | / | . | ? | ? | ? | .
Cc1cccc(NC(=O)Cn2c(=O)ccc3cc(S(=O)(=O)N4CCCC4)ccc32)c1C | . | . | 16µM | ? | . | /
COc1cccc(CN(C)C(=O)c2cccc(S(=O)(=O)Nc3cccc(C)c3)c2)c1OC | / | . | 16µM | 23µM | . | .
Cc1cc(Nc2ccccc2)c2c([N+](=O)[O-])cc(C)c(C)c2n1 | . | . | 23.1µM | 9.2µM | ? | .
COCCOC(=O)C1=C(C)NC(=O)NC1c1cn(-c2ccccc2)nc1-c1ccccc1 (configuration not stated) | / | . | . | . | . | /
CCn1c(C)nc2cc(C(=O)NN=C(C)c3ccc(C#N)cc3)ccc21 | . | . | . | . | . | .
COc1ccc(-c2nc(N)ncc2-c2ccc(OC)c(OC)c2)c(O)c1 | / | . | ? | ? | . | -53
CCCCOc1ccc(N(CC(=O)NCc2ccccc2)C(=O)c2csnn2)cc1 | .[0.0935 µM] | . | 16µM | ? | . | .
CC(C)c1ccc2[nH]c3c(c2c1)CCC/C3=N\NC(=O)c1ccncc1 | . | . | 18µM | 23µM | . | -53
CCc1ccc(NC(=O)Cn2c(=O)n(Cc3nc(-c4ccccc4)no3)c(=O)c3cc4c(cc32)OCO4)cc1 | . | . | . | . | . | /
CCOC(=O)c1c(NC(=O)CSc2ncnc3ccccc23)sc(C(C)=O)c1C | . | . | 9.2µM | 8.2µM | . | .
CCOC(=O)N1CCN(CC(=O)N2c3ccccc3Sc3ccccc32)CC1 | / | . | ? | ? | ? | .
C=N[C@H](C(=O)N[C@@H]1C(=O)N2[C@@H]1SC(C)(C)[C@@H]2C(=O)O)c1ccccc1 | . | / | / | / | / | /
SMILES | TDP1 block | HepG2 tox | TDP1 cell noCPT | TDP1 cell CPT | TGFb SMAD3 inh | IL1B secr inh
COc1ccc(-c2nc(SCC(=O)NC3CCCC3)c(-c3ccccc3)[nH]2)cc1OC | .[12.3 µM] | . | ? | ? | ? | /
Cc1ccc(-c2cc(C(=O)Nc3nccs3)c3ccccc3n2)o1 | . | . | ? | ? | . | .
S=C(NC1CC1)N1CCN(C(=S)NC2CC2)CC1 | . | . | . | . | . | .
Cc1[nH]c(=O)[nH]c1C(=O)CCCCC(=O)OCC(=O)Nc1ccccn1 | . | . | . | . | . | -114
Cc1ccc(F)c(C(=O)N2CCCC(C)(C(=O)NS(=O)(=O)C3CC3)C2)c1F (configuration not stated) | / | . | 5.8µM | 6.5µM | . | .
Cc1cccc(NS(=O)(=O)c2cccc(C(=O)N3CCN(C/C=C/c4ccccc4)CC3)c2)c1 | . | . | ? | ? | ? | -54
CCc1cccc(C)c1NC(=O)c1cn2c3c(ccc(Cl)c3c1=O)OC(C)C2 (configuration not stated) | . | . | ? | ? | . | /
NC(=S)N/N=C/c1ccc(/C=N/NC(N)=S)cc1 | / | . | . | ? | . | .
CCN1C(=O)[C@@H]2[C@@H]3CN(S(=O)(=O)c4ccc(C)cc4)[C@@H](c4ccccc4Cl)[C@@H]3C(=O)C[C@@H]2C1=O | / | . | ? | ? | . | .
CCc1ccc(/C=C/C(=O)c2c(C)cc(C)[nH]c2=O)cc1 | . | . | 16.4µM | 16.4µM | ? | -120.0
Cc1sc(NC(=O)/C=C/c2ccc3c(c2)OCO3)nc1-c1ccccc1 | . | . | 16.4µM | 14.6µM | ? | .
Cc1ccc(C(=O)COC(=O)CCC(=O)Nc2ccc(Oc3cc(C)ccc3C(C)C)cc2)cc1 | / | . | ? | ? | . | /
Cc1ccc(CN2C(=O)c3ccccc3C2C(=O)NC2CCCCCC2)cc1 (configuration not stated) | . | . | ? | . | . | /
Cc1ccnc(NC(c2ccccc2F)c2ccc3cccnc3c2O)c1 (configuration not stated) | . | . | / | / | ? | /
c1coc(CNc2c3c(nc4ncnn24)CCCC3)c1 | . | . | . | ? | . | .
COc1ccc(CNC/C=C/c2ccccc2)cc1 | . | . | ? | ? | . | .
CCCN1CCC(=O)N(CCSc2ccc(OC)cc2)CC1 | . | . | 5.8µM | 5.8µM | . | .
COc1ccc2nc(C)cc(NCc3ccc(F)cc3)c2c1 | . | . | 23µM | ? | . | -79
Cc1cn(C2CC(O)C(CO)O2)c(=O)[nH]c1=O (configuration not stated) | . | / | / | / | / | /
COc1ccc(/C=C/C(=O)NCc2cccnc2)cc1 | . | . | . | . | ? | .
O=C(CN1C(=O)COc2ccc(S(=O)(=O)NC3CCCC3)cc21)Nc1ccc(Cl)cc1F | . | 16µM | ? | ? | ? | /
CCc1ccc(CNC(=O)c2ccc(Cn3c(=O)c4cccn4c4cccnc43)cc2)cc1 | . | . | 0.461µM | ? | . | /
CC(C)CCCC(C)NC(C)C (configuration not stated) | / | / | . | . | / | /
